High-throughput results (PubChem)
RGS16-Gao HTS: regulators of human RGS16-Galphao interaction; bead-based flow cytometry RGS16-Galphao binding, fluorescence; actives lie on both sides; binding response (% of control), % at 10 µM; actives 0.38% (n = 220,000); call rule not given here;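 note: Galphao activated by GDP with aluminum fluoride before binding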
Target sequence (O15492 whole entry, looked up): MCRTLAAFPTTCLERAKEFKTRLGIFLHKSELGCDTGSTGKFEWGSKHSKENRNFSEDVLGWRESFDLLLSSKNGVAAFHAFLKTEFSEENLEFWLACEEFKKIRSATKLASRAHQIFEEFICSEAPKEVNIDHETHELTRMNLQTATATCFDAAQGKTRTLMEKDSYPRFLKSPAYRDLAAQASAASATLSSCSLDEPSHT
Target sequence (P09471 whole entry, looked up): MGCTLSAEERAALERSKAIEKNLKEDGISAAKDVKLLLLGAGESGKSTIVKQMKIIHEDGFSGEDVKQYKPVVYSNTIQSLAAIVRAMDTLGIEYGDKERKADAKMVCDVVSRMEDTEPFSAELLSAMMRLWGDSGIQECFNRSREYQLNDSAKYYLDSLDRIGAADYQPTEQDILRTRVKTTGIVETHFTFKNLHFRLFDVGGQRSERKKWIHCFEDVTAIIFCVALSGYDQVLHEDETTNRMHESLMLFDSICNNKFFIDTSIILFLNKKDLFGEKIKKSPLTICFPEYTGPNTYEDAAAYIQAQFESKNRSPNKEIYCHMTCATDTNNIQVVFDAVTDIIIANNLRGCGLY
Avidin bead fluor: compound fluoresces at 488/530 nm on avidin beads | compound fluorescence 488/530 nm, flow cytometry; active compounds read high | fluorescence (KMESF) at 10 µM | actives 0.38% (n = 220,000) | AID 1775; in the data active = fluorescence above about 47
RGS7-Gao reg: human RGS7-Galphao interaction regulation. P09471. Multiplexed bead flow cytometry, RGS7-Galphao binding; actives lie on both sides. binding response (% of control), % at 10 µM. actives 0.35% (n = 220,000). AID 1439; in the data active = binding response below about 49% or above about 150%; inconclusive = no clear call, values can overlap the other calls; inactive = in between;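 note: fluorescent Galphao held in activated GDP-AlF4 state binding bead-coupled RGS7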
Target sequence (P09471 whole entry, looked up): as above
RGS8-Gao: human RGS8-Galphao interaction regulation. P09471. multiplexed bead flow cytometry, RGS8-Galphao binding; actives lie on both sides. response (percent of control binding), % at 10 µM. actives 0.34% (n = 220,000). AID 1423; in the data active = response below about 60% or above about 140%; inactive = in between;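 note: Galphao activated as the GDP aluminium fluoride complex binding bead-coupled RGS8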
GSH bead fluor: compound fluoresces at 488/530 nm on GSH beads | GSH beads flow cytometry, compound fluorescence 488/530 nm; active compounds read high | fluorescence (KMESF) at 10 µM | actives 0.25% (n = 190,000) | AID 1776; in the data active = fluorescence above about 89;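 note: glutathione beads carrying GST-tagged Bcl family fusion proteins plus one bare bead set; values are compound well signal with DMSO vehicle wells as background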
RGS4-Gao reg: modulates binding of RGS4 to human Galphao; P09471; Multiplexed bead flow cytometry; actives lie on both sides; binding response (% of control), % at 10 µM; actives 0.33% (n = 220,000); in the data active = binding response below about 49% or above about 150%; inactive = in between;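 note: fluorescent Galphao activated with aluminum fluoride binding bead-coupled RGS4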
* = called active by the depositor. Most compounds without a hit are left out; they make up all but 1.2% or so of the library.

Screening COc1cc(C(=O)NNC(=S)NC(=O)c2ccc(Cl)cc2)cc(OC)c1OC returned RGS16-Gao HTS 107.3, Avidin bead fluor 20, RGS7-Gao reg 103.5, RGS8-Gao 99.4, GSH bead fluor 446* and RGS4-Gao reg 109.4.
CCCCN1C(=O)N(C)C2C1N(C)C(=O)N2CCCC (stereo unspecified) was read as RGS16-Gao HTS 123.8, Avidin bead fluor 5, RGS7-Gao reg 103.0, RGS8-Gao 106.4, GSH bead fluor 130* and RGS4-Gao reg 104.7.
Screening COc1ccccc1NC(C)=O returned RGS16-Gao HTS -1.1, Avidin bead fluor 4, RGS7-Gao reg 75.6, RGS8-Gao 80.8, GSH bead fluor 251* and RGS4-Gao reg 78.4.
For COc1ccc(NC(=O)Nc2ncccc2C)cc1 the results were RGS16-Gao HTS 107.8, Avidin bead fluor 24, RGS7-Gao reg 103.3, RGS8-Gao 105.8, GSH bead fluor 12 and RGS4-Gao reg 104.3.
For COc1ccc(C2C(C(N)=O)=C(C)Nc3nc(-c4ccccc4OC)nn32)cc1OC (stereo unspecified) the results were RGS16-Gao HTS 99.3, Avidin bead fluor 25, RGS7-Gao reg 95.2, RGS8-Gao 99.7, GSH bead fluor 15 and RGS4-Gao reg 92.6.
For O=C(Nc1cc(Sc2nc3ccccc3s2)cc([N+](=O)[O-])c1)c1cccc(F)c1F the results were RGS16-Gao HTS 105.8, Avidin bead fluor 23, RGS7-Gao reg 100.6, RGS8-Gao 102.5, GSH bead fluor 14 and RGS4-Gao reg 105.3.
O=C(NC1CCS(=O)(=O)C1)C1C2CC3CC(C2)CC1C3 (stereo unspecified) was read as RGS16-Gao HTS 100.9, Avidin bead fluor 55*, RGS7-Gao reg 119.1, RGS8-Gao 101.0, GSH bead fluor 59 and RGS4-Gao reg 102.3.
Cc1ccccc1-n1nc(C(=O)O)c(C)c(C#N)c1=O was read as RGS16-Gao HTS 119.8, Avidin bead fluor 7, RGS7-Gao reg 109.2, RGS8-Gao 105.9, GSH bead fluor 255* and RGS4-Gao reg 111.0.
Screening c1ccc(Oc2ccc(-n3cnnn3)cc2)cc1 returned RGS16-Gao HTS 99.1, Avidin bead fluor 9, RGS7-Gao reg 97.2, RGS8-Gao 98.9, GSH bead fluor 9 and RGS4-Gao reg 96.8.
`O=C(CSc1nnc(CNC(=O)C23CC4CC(CC(C4)C2)C3)n1-c1ccccc1)Nc1ccccc1` gave RGS16-Gao HTS 94.3, Avidin bead fluor 6, RGS7-Gao reg 96.3, RGS8-Gao 97.1, GSH bead fluor 17 and RGS4-Gao reg 96.5.
For CCCCNC(=O)OCCNC(=O)NC the results were RGS16-Gao HTS 116.1, Avidin bead fluor 16, RGS7-Gao reg 97.7, RGS8-Gao 103.9, GSH bead fluor 34 and RGS4-Gao reg 98.5.
`COc1ccc(C(=O)N/N=C(\C)CC(=O)Nc2cccc(C(F)(F)F)c2)cc1` gave RGS16-Gao HTS 128.9, Avidin bead fluor 69*, RGS7-Gao reg inconclusive, RGS8-Gao 104.4 and RGS4-Gao reg 148.9.
For COc1cc(N2CN=c3s/c(=C\c4ccccn4)c(=O)n3C2)cc(OC)c1OC the results were RGS16-Gao HTS 107.4, Avidin bead fluor 9, RGS7-Gao reg 106.4, RGS8-Gao 102.3, GSH bead fluor 265* and RGS4-Gao reg 109.9.
Screening O=C(Cn1c(-c2cscn2)nc2ccccc21)Nc1ccccc1F returned RGS16-Gao HTS 117.7, Avidin bead fluor 50*, RGS7-Gao reg 111.5, RGS8-Gao 104.0, GSH bead fluor 14 and RGS4-Gao reg 103.3.
For O=C(O)Cn1c(=O)cnc2ccccc21 the results were RGS16-Gao HTS 109.3, Avidin bead fluor 8, RGS7-Gao reg 102.6, RGS8-Gao 103.8, GSH bead fluor 10 and RGS4-Gao reg 101.7.
Screening COC(=O)CSc1nnc(SCc2ccc(OC)cc2)s1 returned RGS16-Gao HTS 102.2, Avidin bead fluor 50*, RGS7-Gao reg 103.6, RGS8-Gao 99.9, GSH bead fluor 26 and RGS4-Gao reg 100.4.
`COC(=O)CCNS(=O)(=O)c1ccc2ccccc2c1` gave RGS16-Gao HTS 75.9, Avidin bead fluor 66*, RGS7-Gao reg 129.8, RGS8-Gao 90.3, GSH bead fluor 6 and RGS4-Gao reg 106.1.
Screening Cc1nc(N2CCC(C)CC2)c2nnn(Cc3ccccc3)c2n1 returned RGS16-Gao HTS 37.6, Avidin bead fluor 4, RGS7-Gao reg 83.8, RGS8-Gao 84.4, GSH bead fluor 89* and RGS4-Gao reg 82.3.
COc1ccc(-c2cc(-c3n[nH]c(=S)n3-c3ccccc3OC)[nH]n2)cc1 was read as RGS16-Gao HTS 93.2, Avidin bead fluor 11, RGS7-Gao reg 103.7, RGS8-Gao 94.3, GSH bead fluor 20 and RGS4-Gao reg 96.6.
Screening Cc1cc(C(C)(C)C)oc1C(=O)Nc1ccc(CC(=O)O)cc1 returned RGS16-Gao HTS 62.0, Avidin bead fluor 4, RGS7-Gao reg 93.2, RGS8-Gao 99.6, GSH bead fluor 239* and RGS4-Gao reg 93.2.
For Cc1ccc(C(=O)NNC2=NCCC2)cc1 the results were RGS16-Gao HTS 96.8, Avidin bead fluor 6, RGS7-Gao reg 101.9, RGS8-Gao 97.3, GSH bead fluor 38 and RGS4-Gao reg 98.1.
`NC(=O)c1oc2ccccc2c1NC(=O)c1ccco1` gave RGS16-Gao HTS 101.7, Avidin bead fluor 21, RGS7-Gao reg 98.3, RGS8-Gao 100.5, GSH bead fluor 13 and RGS4-Gao reg 101.2.
For Cc1ccnc(NC(=O)CSc2ccccn2)c1 the results were RGS16-Gao HTS 94.2, Avidin bead fluor 5, RGS7-Gao reg inconclusive, RGS8-Gao 96.2 and RGS4-Gao reg 93.1.
Screening COC(=O)c1c(NC(=O)CSc2nnc(-c3ccco3)n2Cc2ccccc2)sc(C)c1C returned RGS16-Gao HTS 102.4, Avidin bead fluor 8, RGS7-Gao reg 104.2, RGS8-Gao 102.0, GSH bead fluor 268* and RGS4-Gao reg 99.6.
`CSc1ccccc1NC(=O)CN(C)CC(=O)Nc1c(F)cccc1F` gave RGS16-Gao HTS 105.5, Avidin bead fluor 58*, RGS7-Gao reg 120.8, RGS8-Gao 103.3, GSH bead fluor 11 and RGS4-Gao reg 131.8.
Cc1ccc(N=Nc2ccc(O)c3ncccc23)cc1C was read as RGS16-Gao HTS 100.0, Avidin bead fluor 10, RGS7-Gao reg 91.8, RGS8-Gao 99.2, GSH bead fluor 10 and RGS4-Gao reg 96.1.
For COc1ccc(OC)c(NC(=O)COC(=O)c2ccc(S(=O)(=O)N3CCOCC3)cc2)c1 the results were RGS16-Gao HTS 102.1, Avidin bead fluor 7, RGS7-Gao reg 98.7, RGS8-Gao 100.0, GSH bead fluor 276* and RGS4-Gao reg 98.8.
